Assay [1] deals with Wnt5a (protein binding on small-molecule microarray). The experiment in a line: Wnt5a binders on small-molecule microarray, primary screen, biophysical, 635/667 nm fluorescence (AID 1142).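 Also: fluorescence read at 667 nm with signal to noise per printed feature.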 The settings on record: 635 nm fluorescence, higher = more signal.
A short description of assay [2]: cell viability in Huh7 cells, primary screen, cytotoxicity control for HCV replication inhibitor project, CellTiter-Glo luminescence, basal, 48 h (AID 1143).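 Also: Huh7 hepatoma cells carrying a hepatitis C replication reporter with no stimulus; test concentration not given here.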 The settings on record: Huh7 HCV replicon, higher = more signal, called active from +8 up or from −8 down. In general terms: ATP-based viability assays read luminescence as a measure of living cells.
Assay [3] can be described thus: P. aeruginosa biofilm formation inhibitors, primary screen, PAO1 strain, BacTiter-Glo luminescence, LB-PBS (AID 1144). The conditions noted are these: 12 h, higher = more signal.
Assay [4] in a line: CREB reporter modulators without forskolin, primary screen, cell-based, PC12, CRE-LacZ reporter, unstimulated (AID 1145). The settings on record: no forskolin, luminescence, 4.5 h, higher = more signal, called active from +8 up or from −8 down.
Assay [5] in a line: CREB reporter modulators under forskolin, primary screen, cell-based, PC12, CRE-LacZ reporter, forskolin-stimulated (AID 1146).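 Also: PC12 cells with 6xCRE LacZ reporter stimulated by forskolin 10 µM; beta-galactosidase reporter signal reflecting CREB driven transcription.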 The settings on record: luminescence, 4.5 h, higher = more signal, called active from +8 up or from −8 down.
In assay [6] the target is Streptavidin (Streptomyces avidinii) (UniProt P22629). The experiment in a line: streptavidin binders on small-molecule microarray, primary screen, artefact control for SMM compound annotation, biophysical, 635/667 nm fluorescence (AID 1147).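 Also: signal reflects streptavidin binding to arrayed compounds as a control protein.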 The conditions noted are these: streptavidin binding, higher = more signal.
Assay [7] is described as follows: small-molecule binders of probe aInhba, primary screen, biochemical, small-molecule microarray, 635/667 nm fluorescence (AID 1148).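 Also: score merges 667nm spot fluorescence with signal-to-noise for antibody binding to printed compounds.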 The conditions noted are these: higher = more signal.
The target of assay [8] is Torsin-1A (Homo sapiens) (UniProt O14656). The experiment in a line: torsin A binders from cell lysate, primary screen, small-molecule microarray, wild-type, 635/667 nm (AID 1149). The settings on record: COS7 hTOR1A-WT lysate, 635 nm fluorescence, higher = more signal.
Assay [9] has the same target. As to the kind of experiment: small-molecule binders of mutant TOR1A in lysate, primary screen, cell lysate, small-molecule microarray, COS7 lysate, 635/667 nm fluorescence (AID 1150).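 Also: score pools 667 nm emission and signal to noise measuring lysate protein binding.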 The settings on record: COS7 hTOR1A mutant lysate, 635 nm fluorescence, higher = more signal.
Assay [10] concerns Sonic hedgehog protein (Shh). As to the kind of experiment: small-molecule binders of Shh protein, primary screen, biochemical, small-molecule microarray, 635/667 nm fluorescence (AID 1151).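 Also: Shh protein binding to compounds spotted on small-molecule microarray slides; score combines spot fluorescence intensity with signal-to-noise across triplicate slides.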 The settings on record: small-molecule microarray binding, 635 nm fluorescence; higher = more signal.
The nature of assay [11]: E. coli DRC41 culture turbidity changes, primary screen, E. coli filamentation inducer project, strain DRC41, OD650, 48 h (AID 1152).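 Also: E. coli MC1000 strain DRC41 lacking acrAB efflux pump and sulA.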 The conditions noted are these: E. coli DRC41 (acrAB sulA), higher = more signal, called active from +8 up or from −8 down.
Assay [12] in a line: small-molecule binders of probe aLefty1, primary screen, biochemical, small-molecule microarray, 635/667 nm fluorescence (AID 1153).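 Also: score merges spot fluorescence with signal-to-noise ratio from the scanned slide images.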 The conditions noted are these: higher = more signal.
Assay [13] is described as follows: PSAC antagonists in infected red cells, primary screen, cell-based, P. falciparum Indochina, OD700, 1 h (AID 1154). The conditions noted are these: P. falciparum Indochina infected RBC osmotic lysis, higher = more signal, called active from +8 up or from −8 down.
A short description of assay [14]: PSAC antagonists in infected red cells, primary screen, cell-based, P. falciparum Indochina, OD700, 2 h (AID 1155).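 Also: lysis reports solute entry through the parasite surface anion channel PSAC; channel blockers reduce lysis of infected cells.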 The conditions noted are these: P. falciparum Indochina infected erythrocytes, osmotic lysis OD700; higher = more signal, called active from +8 up or from −8 down.
Assay [15] is described as follows: osmotic lysis modulators in infected erythrocytes, primary screen, PSAC antagonist project, cell-based, P. falciparum Indochina, OD700, 3 h (AID 1156). The settings on record: higher = more signal, called active from +8 up or from −8 down.
The nature of assay [16]: PSAC antagonists in infected red cells, primary screen, cell-based, P. falciparum Indochina, OD700, 18 h (AID 1157). The settings on record: P. falciparum Indochina infected erythrocytes, osmotic lysis OD700, 18 h; higher = more signal, called active from +8 up or from −8 down.
Assay [17] is described as follows: modulators of S6 phosphorylation in cells, primary screen, cell-based, A549, cytoblot, luminescence, serum-stimulated (AID 1158).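 Also: serum-stimulated A549 lung adenocarcinoma cells; signal is phosphorylated S6 detected by cytoblot immunostaining with HRP secondary.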 The settings on record: A549 phospho-S6 cytoblot, 5 h, higher = more signal.
The target in assay [18] is NADPH oxidase 2 (Homo sapiens) (UniProt P04839). The experiment in a line: NOX2-dependent H2O2 signal modulators, primary screen, NOX inhibitor project, cell-based, HEK293-NOX2, PMA-stimulated, Amplex Red fluorescence (AID 1159). Also: test concentration not given here. The conditions noted are these: 45 min, higher = more signal, called active from +8 up or from −8 down.
Assay [19] deals with NADPH oxidase 4 (Homo sapiens) (UniProt Q9NPH5). As to the kind of experiment: NOX4-dependent H2O2 signal modulators, primary screen, NOX inhibitor project, cell-based, HEK293-NOX4, tetracycline-induced, Amplex Red fluorescence (AID 1160). The conditions noted are these: 45 min, higher = more signal, called active from +8 up or from −8 down.
In assay [20] the target is NADPH oxidase 5 (Homo sapiens) (UniProt Q96PH1). As to the kind of experiment: NOX5-dependent H2O2 signal modulators, primary screen, NOX inhibitor project, cell-based, HEK293-NOX5, Amplex Red fluorescence (AID 1161). The conditions noted are these: HEK293-NOX5, ionomycin, 45 min, higher = more signal.

Active and inactive are the calls of the source. Unless noted, no rule for the calls is given here.

Sequence of Streptavidin (Streptomyces avidinii) (P22629 whole entry, looked up): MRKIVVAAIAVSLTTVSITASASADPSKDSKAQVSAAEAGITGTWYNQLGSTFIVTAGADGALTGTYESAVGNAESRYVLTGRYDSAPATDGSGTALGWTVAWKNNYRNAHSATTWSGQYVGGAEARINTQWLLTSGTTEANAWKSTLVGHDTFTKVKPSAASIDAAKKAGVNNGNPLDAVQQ
Sequence of NADPH oxidase 5 (Homo sapiens) (Q96PH1 whole entry, looked up): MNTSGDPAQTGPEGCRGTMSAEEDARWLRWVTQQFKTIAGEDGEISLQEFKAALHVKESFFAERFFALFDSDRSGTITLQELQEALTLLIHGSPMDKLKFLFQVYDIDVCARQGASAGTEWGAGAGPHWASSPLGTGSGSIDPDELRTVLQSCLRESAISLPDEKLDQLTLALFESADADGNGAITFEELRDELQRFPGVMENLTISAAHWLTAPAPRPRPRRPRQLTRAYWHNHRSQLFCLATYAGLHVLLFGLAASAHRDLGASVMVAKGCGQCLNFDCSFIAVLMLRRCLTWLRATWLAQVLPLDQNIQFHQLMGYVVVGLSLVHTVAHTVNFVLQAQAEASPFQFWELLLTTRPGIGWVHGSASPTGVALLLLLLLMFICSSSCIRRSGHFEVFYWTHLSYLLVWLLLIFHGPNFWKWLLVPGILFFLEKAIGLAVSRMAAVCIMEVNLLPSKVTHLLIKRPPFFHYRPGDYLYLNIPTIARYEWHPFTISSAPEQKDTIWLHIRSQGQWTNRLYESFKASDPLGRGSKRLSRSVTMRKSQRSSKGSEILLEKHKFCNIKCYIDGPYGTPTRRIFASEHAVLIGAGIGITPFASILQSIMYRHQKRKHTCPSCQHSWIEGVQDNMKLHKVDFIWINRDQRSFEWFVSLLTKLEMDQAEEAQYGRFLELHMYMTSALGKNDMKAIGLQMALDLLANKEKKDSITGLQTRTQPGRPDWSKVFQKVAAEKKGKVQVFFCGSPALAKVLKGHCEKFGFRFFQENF
Sequence of Torsin-1A (Homo sapiens) (O14656 whole entry, looked up): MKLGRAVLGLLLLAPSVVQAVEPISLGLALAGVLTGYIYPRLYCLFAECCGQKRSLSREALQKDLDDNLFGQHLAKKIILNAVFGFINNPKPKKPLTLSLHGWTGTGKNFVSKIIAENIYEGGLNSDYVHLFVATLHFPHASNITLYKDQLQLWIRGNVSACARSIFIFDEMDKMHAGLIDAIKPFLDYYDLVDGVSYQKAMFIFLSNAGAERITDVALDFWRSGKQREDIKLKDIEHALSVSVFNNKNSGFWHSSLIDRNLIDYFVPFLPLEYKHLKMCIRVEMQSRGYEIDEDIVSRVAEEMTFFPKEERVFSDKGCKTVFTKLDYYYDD
Sequence of NADPH oxidase 4 (Homo sapiens) (Q9NPH5 whole entry, looked up): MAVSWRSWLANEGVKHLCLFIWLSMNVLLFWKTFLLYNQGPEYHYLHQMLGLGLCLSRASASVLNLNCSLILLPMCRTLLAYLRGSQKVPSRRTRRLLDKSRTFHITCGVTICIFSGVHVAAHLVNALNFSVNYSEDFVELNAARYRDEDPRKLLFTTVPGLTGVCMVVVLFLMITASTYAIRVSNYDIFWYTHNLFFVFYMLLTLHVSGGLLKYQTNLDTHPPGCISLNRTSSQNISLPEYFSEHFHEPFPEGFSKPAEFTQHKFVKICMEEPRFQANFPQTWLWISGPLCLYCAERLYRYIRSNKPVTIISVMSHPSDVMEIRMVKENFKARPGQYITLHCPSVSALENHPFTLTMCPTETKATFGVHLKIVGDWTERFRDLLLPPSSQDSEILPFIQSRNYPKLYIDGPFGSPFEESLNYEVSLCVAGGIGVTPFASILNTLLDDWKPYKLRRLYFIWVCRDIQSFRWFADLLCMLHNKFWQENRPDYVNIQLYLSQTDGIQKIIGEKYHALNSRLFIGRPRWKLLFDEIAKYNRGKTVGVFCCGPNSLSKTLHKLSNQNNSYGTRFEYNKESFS
Sequence of NADPH oxidase 2 (Homo sapiens) (P04839 whole entry, looked up): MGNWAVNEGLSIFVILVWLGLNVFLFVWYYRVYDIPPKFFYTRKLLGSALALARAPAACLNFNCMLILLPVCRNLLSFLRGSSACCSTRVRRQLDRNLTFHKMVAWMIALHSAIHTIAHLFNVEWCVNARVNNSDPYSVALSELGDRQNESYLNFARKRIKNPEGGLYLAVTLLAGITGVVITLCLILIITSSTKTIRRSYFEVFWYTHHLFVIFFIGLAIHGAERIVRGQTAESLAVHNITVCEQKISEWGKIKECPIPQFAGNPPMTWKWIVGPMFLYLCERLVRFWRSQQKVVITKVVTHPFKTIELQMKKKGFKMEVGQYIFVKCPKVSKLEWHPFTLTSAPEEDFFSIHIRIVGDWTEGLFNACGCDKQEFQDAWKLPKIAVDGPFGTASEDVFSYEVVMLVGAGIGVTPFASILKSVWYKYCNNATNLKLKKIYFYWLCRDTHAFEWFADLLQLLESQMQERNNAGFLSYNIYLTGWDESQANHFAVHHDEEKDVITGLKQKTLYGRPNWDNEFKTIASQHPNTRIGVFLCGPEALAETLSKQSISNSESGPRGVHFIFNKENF

On to `COC(=O)CC=C[C@@H](C)[C@H](OC)c1ccccc1Br`, for which the composite z-score in [1] is -0.0438; in assay [6], -0.112; in assay [7], -0.128; in the assay with Torsin-1A (Homo sapiens) [8] it was 0.258; in the assay with Torsin-1A (Homo sapiens) [9], 0.466; in assay [10], 0.153. The molecule further yielded a composite z-score in [12] of -0.245. The z-score was 0.266 (inactive) in assay [2]; 0.189 (inactive) in assay [3]; -0.971 (inactive) in assay [4]; -0.868 (inactive) in assay [5]; -0.119 (inactive) in assay [11]; 0.727 (inactive) in assay [13]. For the same molecule, the z-score in assay [14] was 0.716 (inactive); in assay [15], 0.216 (inactive); in [16], 0.367 (inactive); in [17], -0.0689; in assay [18], -0.524 (inactive); in assay [19], 0.055 (inactive). The z-score in assay [20] was -0.297.

Consider `COCCOC(=O)N1C(=O)[C@@]2(c3cc(C#CCNC(N)=O)ccc31)[C@H](c1ccc(O)cc1)N1[C@H](c3ccccc3)[C@H](c3ccccc3)OC(=O)[C@H]1[C@@H]2C(=O)N1CCCCCCC1`, for which the composite z-score is 0.272 in assay [1]; 0.445 in assay [6]; -0.186 in assay [7]; 0.4 with Torsin-1A (Homo sapiens) [8]; 0.527 with Torsin-1A (Homo sapiens) [9]; 1.65 in assay [10]. Besides, in assay [12], the composite z-score is -0.0779. For the same molecule, the z-score in assay [2] is -0.446 (inactive); in assay [3], -0.945 (inactive); in assay [4], -1.57 (inactive); in assay [5], 0.357 (inactive); in [11], 0.455 (inactive); in assay [13], 1.04 (inactive). Also, the z-score in assay [14] was 0.656 (inactive); in [15] it was -0.0303 (inactive); in [16], 0.411 (inactive); in [17], 0.0352; in assay [18], 1.49 (inactive); in assay [19], -1.04 (inactive). Moreover, the z-score in [20] amounted to 1.48.

Take `CC(CCN1CCc2nc(-c3ccccc3)c(-c3ccccc3)cc2C1)=NOC(C)CN1CCCCc2nc(C)c(C)cc21` (stereo not given): the composite z-score was 0.0802 in assay [1]; 0.393 in [6]; -0.0195 in [7]; 0.319 in the assay with Torsin-1A (Homo sapiens) [8]; 0.278 in the assay with Torsin-1A (Homo sapiens) [9]; 0.569 in [10]. The same molecule showed a composite z-score in [12] of -0.106. Moreover, the z-score in assay [2] was 0.168 (inactive); in assay [3] it was -0.075 (inactive); in [4], -0.147 (inactive); in [5], 0.0715 (inactive); in assay [11], -0.934 (inactive); in assay [13], 1.08 (inactive). For the same molecule, the z-score is -0.198 (inactive) in [14]; 0.281 (inactive) in [15]; 0.343 (inactive) in [16]; -0.0953 in assay [17]; -0.839 (inactive) in assay [18]; 0.405 (inactive) in assay [19]. In assay [20], the z-score was found to be 0.108.

For `CC(CCC(=O)OC[C@H]1O[C@H](C#Cc2ccccc2)C=C[C@@H]1Oc1ccc(C)cc1)=NO[C@@H](C)c1cn([C@H](CO)Cc2ccccc2)nn1`, the composite z-score in assay [1] was 0.204; in assay [6], 0.258; in assay [7] it was -0.003; with Torsin-1A (Homo sapiens) [8], -0.323; with Torsin-1A (Homo sapiens) [9], -0.146; in assay [10] it was 0.316. In [12], this molecule yielded a composite z-score of -0.247. For the same molecule, the z-score was -2.82 (inactive) in [2]; -1.07 (inactive) in [3]; 1.07 (inactive) in assay [4]; 0.0061 (inactive) in assay [5]; -0.913 (inactive) in assay [11]; 10.5 (active) in [13]. Moreover, the z-score was 0.542 (inactive) in assay [14]; 1.78 (inactive) in [15]; -1.05 (inactive) in assay [16]; 0.672 in assay [17]; -1.54 (inactive) in [18]; -0.298 (inactive) in assay [19]. This molecule returned a z-score in assay [20] of -0.428.

Values taken from PubChem BioAssay.
